In ChEMBL document CHEMBL1961873, “Compounds: GSK PKIS; Assays: Nanosyn kinase panel” (2012):

Legend:
[1] = molecular target: Protein kinase C gamma type (Homo sapiens) (UniProt P05129); conditions: at 1 µM;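 further: each value is an averaged percent inhibition of the enzyme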
[2] = molecular target: T1, Protein kinase C iota type (Homo sapiens) (UniProt P41743); conditions: at 0.1 µM
T1 sequence (whole entry): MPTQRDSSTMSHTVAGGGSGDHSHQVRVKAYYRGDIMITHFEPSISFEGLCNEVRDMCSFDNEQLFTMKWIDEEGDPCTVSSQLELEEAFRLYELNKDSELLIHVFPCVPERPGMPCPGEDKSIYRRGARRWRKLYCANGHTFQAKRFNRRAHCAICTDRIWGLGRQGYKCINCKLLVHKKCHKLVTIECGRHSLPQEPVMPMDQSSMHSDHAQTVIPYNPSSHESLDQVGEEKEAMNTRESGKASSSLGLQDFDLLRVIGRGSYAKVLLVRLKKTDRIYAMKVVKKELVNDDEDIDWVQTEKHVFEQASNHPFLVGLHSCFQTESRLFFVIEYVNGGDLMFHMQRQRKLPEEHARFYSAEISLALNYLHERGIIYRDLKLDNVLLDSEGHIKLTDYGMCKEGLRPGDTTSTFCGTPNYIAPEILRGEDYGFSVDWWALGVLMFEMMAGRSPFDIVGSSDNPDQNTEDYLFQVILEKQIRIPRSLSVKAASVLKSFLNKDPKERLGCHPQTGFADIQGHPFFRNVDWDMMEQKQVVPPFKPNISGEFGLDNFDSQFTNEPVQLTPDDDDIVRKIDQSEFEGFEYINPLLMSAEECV

[3] = molecular target: T1, Protein kinase C iota type (Homo sapiens); conditions: at 1 µM
[4] = molecular target: Protein kinase C theta type (Homo sapiens) (UniProt Q04759); conditions: at 0.1 µM
[5] = molecular target: Protein kinase C theta type (Homo sapiens) (UniProt Q04759); conditions: at 1 µM
[6] = molecular target: Protein kinase C beta type (Homo sapiens) (UniProt P05771); conditions: at 0.1 µM
[7] = molecular target: Protein kinase C beta type (Homo sapiens) (UniProt P05771); conditions: at 1 µM
[8] = molecular target: T2, Serine/threonine-protein kinase D1 (Homo sapiens) (UniProt Q15139); conditions: at 0.1 µM
T2 sequence (whole entry): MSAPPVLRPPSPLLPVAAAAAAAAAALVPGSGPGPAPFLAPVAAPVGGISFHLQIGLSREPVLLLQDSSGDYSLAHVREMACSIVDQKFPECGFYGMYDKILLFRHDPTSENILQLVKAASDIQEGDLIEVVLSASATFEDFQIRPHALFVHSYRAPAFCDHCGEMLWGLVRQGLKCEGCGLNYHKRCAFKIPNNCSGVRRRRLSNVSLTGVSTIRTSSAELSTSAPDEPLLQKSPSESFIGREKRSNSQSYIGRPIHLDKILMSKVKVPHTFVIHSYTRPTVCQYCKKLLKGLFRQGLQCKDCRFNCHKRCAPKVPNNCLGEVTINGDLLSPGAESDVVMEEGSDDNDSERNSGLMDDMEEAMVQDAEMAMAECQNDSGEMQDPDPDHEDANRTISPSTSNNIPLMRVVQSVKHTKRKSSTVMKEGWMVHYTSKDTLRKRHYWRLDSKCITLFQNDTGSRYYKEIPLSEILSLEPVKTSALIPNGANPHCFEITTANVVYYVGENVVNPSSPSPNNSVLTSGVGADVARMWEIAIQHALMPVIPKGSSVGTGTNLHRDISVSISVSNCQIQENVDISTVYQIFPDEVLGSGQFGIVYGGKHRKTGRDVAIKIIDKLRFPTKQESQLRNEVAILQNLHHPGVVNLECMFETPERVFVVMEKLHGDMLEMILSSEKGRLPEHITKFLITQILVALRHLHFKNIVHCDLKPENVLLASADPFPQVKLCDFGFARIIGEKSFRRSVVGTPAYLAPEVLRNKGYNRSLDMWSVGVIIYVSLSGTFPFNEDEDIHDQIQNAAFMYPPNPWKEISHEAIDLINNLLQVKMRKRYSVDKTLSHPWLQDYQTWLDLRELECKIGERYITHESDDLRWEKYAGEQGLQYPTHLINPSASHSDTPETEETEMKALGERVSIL

[9] = molecular target: T2, Serine/threonine-protein kinase D1 (Homo sapiens); conditions: at 1 µM
[10] = molecular target: T3, Serine/threonine-protein kinase D2 (Homo sapiens) (UniProt Q9BZL6); conditions: at 0.1 µM
T3 sequence (whole entry): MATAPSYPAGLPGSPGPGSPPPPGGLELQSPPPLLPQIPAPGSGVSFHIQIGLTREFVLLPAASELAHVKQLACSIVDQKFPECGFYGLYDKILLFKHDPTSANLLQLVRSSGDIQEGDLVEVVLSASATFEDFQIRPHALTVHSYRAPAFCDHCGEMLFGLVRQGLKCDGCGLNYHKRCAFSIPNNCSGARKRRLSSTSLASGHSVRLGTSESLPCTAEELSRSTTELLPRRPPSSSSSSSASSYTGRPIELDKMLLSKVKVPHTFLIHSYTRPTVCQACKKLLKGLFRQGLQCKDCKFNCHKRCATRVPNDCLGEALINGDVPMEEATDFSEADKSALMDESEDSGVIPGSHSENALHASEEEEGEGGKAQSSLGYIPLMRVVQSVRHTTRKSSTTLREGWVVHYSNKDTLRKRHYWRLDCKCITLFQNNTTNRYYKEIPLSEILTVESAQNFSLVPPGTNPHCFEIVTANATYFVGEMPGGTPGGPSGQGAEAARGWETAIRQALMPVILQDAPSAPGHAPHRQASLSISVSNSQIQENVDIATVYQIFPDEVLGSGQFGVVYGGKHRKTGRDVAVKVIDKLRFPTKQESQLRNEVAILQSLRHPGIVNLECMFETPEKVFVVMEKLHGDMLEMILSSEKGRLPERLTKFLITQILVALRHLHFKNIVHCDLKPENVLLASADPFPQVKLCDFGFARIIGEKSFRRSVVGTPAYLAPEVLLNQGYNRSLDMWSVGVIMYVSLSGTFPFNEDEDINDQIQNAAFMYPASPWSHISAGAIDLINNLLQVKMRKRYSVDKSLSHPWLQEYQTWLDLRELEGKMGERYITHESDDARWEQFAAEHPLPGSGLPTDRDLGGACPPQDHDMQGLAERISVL

[11] = molecular target: T3, Serine/threonine-protein kinase D2 (Homo sapiens); conditions: at 1 µM
[12] = molecular target: T4, Serine/threonine-protein kinase D3 (Homo sapiens) (UniProt O94806); conditions: at 0.1 µM
T4 sequence (whole entry): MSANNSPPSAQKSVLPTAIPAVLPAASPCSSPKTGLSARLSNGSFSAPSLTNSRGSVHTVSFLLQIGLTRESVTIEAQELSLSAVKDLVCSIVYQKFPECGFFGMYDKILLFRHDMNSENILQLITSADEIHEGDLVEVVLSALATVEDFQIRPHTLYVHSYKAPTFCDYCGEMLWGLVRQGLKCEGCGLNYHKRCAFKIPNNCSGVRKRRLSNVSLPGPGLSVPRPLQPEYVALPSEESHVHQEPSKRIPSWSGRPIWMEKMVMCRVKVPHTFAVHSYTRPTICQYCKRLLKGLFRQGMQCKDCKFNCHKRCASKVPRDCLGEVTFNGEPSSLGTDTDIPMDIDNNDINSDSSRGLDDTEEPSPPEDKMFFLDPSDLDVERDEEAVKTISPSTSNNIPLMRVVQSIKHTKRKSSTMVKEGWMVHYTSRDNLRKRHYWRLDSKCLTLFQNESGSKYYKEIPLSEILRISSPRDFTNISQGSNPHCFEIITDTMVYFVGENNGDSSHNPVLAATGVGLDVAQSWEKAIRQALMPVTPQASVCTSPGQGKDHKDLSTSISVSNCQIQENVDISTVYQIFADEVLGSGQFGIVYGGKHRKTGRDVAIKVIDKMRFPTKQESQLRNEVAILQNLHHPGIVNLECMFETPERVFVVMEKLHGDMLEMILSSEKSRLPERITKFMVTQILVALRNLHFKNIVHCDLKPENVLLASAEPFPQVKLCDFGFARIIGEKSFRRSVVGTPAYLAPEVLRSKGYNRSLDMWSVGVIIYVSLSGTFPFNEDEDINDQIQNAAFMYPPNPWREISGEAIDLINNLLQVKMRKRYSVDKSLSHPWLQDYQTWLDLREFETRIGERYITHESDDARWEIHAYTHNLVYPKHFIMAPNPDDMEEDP

[13] = molecular target: T4, Serine/threonine-protein kinase D3 (Homo sapiens); conditions: at 1 µM
[14] = molecular target: T5, cGMP-dependent protein kinase 1 (Homo sapiens) (UniProt Q13976); conditions: at 0.1 µM
T5 sequence (whole entry): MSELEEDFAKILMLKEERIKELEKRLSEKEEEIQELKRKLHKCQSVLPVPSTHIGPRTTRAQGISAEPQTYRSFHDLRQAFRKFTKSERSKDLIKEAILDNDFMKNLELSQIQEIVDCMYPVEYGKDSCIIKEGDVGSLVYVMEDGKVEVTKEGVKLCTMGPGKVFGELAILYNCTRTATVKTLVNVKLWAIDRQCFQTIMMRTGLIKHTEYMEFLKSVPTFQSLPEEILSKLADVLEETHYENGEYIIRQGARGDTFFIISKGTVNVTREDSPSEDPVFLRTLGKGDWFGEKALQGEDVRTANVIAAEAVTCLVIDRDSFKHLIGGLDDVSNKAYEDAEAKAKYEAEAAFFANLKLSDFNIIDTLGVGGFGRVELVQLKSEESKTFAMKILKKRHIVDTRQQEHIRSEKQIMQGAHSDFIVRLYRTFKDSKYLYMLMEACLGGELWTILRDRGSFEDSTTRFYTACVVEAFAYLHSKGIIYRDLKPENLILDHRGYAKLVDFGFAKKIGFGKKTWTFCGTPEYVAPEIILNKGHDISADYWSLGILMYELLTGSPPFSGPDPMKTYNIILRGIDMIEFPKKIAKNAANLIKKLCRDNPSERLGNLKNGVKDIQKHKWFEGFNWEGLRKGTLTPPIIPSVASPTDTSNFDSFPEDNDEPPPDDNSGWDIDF

[15] = molecular target: T5, cGMP-dependent protein kinase 1 (Homo sapiens); conditions: at 1 µM
[16] = molecular target: T6, cGMP-dependent protein kinase 2 (Homo sapiens) (UniProt Q13237); conditions: at 0.1 µM
T6 sequence (whole entry): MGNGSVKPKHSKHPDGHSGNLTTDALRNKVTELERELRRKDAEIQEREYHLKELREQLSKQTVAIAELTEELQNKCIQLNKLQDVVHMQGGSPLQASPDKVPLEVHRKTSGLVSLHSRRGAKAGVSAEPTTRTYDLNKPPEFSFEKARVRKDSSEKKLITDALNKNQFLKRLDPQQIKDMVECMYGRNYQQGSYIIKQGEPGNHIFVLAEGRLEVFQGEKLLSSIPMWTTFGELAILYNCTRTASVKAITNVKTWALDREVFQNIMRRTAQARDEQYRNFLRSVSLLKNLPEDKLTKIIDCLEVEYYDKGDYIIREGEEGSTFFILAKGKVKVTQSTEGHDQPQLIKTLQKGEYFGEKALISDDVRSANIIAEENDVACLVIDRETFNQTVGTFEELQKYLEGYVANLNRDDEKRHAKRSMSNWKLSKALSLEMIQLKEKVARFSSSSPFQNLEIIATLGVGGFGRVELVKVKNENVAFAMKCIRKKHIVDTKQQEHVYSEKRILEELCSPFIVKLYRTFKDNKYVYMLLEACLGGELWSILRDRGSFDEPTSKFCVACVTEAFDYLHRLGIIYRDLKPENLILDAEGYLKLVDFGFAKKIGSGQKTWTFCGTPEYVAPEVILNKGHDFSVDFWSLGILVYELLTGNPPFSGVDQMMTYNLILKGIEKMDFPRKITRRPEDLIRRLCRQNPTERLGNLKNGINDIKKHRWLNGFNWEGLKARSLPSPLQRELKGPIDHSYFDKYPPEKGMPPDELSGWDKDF

[17] = molecular target: T6, cGMP-dependent protein kinase 2 (Homo sapiens); conditions: at 1 µM
[18] = molecular target: T7, cAMP-dependent protein kinase catalytic subunit PRKX (Homo sapiens) (UniProt P51817); conditions: at 0.1 µM
T7 sequence (whole entry): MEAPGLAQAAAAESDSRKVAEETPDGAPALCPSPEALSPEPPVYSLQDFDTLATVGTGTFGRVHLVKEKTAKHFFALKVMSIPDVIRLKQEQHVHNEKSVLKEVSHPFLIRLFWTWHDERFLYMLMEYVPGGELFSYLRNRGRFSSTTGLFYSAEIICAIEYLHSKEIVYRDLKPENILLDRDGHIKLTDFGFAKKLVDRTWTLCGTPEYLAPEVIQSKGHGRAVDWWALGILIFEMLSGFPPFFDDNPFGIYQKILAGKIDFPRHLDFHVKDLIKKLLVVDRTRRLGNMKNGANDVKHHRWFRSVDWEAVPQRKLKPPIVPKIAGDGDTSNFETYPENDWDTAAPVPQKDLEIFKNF

[19] = molecular target: T7, cAMP-dependent protein kinase catalytic subunit PRKX (Homo sapiens); conditions: at 1 µM
[20] = molecular target: Rho-associated protein kinase 1 (Homo sapiens) (UniProt Q13464); conditions: at 0.1 µM;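 further: values are mean percent inhibition of ROCK1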
Rho-associated protein kinase 1 (Homo sapiens), sequence (Q13464 2-1354 limits assumed): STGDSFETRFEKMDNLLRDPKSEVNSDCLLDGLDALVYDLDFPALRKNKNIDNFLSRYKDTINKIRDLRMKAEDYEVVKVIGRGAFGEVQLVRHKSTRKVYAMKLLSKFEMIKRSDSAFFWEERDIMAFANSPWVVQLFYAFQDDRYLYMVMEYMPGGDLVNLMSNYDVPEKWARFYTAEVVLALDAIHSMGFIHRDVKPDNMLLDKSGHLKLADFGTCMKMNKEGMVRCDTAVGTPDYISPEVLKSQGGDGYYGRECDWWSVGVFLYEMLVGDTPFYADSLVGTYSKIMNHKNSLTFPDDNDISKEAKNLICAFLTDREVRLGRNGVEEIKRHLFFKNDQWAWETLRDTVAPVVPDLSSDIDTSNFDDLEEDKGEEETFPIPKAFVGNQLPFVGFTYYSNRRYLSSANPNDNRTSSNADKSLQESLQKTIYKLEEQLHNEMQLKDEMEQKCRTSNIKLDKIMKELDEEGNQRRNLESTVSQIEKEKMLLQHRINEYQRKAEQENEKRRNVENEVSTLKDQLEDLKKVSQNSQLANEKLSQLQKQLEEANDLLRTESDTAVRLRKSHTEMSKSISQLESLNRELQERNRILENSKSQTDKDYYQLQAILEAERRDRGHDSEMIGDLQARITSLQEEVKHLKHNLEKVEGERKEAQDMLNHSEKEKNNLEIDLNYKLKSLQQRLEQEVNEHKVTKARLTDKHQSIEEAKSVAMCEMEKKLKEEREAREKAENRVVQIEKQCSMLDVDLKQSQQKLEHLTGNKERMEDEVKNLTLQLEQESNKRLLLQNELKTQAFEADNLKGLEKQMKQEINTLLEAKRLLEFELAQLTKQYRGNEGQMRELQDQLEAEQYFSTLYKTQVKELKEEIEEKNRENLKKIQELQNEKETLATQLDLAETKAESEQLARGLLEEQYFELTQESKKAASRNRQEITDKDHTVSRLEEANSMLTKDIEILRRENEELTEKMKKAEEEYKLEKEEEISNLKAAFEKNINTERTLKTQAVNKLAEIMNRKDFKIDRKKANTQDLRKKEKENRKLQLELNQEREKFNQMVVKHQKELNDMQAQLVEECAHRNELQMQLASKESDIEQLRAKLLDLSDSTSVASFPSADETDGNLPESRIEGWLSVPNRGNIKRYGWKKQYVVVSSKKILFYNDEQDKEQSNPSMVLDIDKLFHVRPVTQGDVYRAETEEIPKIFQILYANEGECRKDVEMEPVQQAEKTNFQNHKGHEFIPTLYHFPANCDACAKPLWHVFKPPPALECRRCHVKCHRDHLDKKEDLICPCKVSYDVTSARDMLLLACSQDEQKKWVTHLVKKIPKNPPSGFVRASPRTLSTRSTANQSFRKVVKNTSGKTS

Protein kinase C theta type (Homo sapiens), sequence (Q04759 whole entry, looked up): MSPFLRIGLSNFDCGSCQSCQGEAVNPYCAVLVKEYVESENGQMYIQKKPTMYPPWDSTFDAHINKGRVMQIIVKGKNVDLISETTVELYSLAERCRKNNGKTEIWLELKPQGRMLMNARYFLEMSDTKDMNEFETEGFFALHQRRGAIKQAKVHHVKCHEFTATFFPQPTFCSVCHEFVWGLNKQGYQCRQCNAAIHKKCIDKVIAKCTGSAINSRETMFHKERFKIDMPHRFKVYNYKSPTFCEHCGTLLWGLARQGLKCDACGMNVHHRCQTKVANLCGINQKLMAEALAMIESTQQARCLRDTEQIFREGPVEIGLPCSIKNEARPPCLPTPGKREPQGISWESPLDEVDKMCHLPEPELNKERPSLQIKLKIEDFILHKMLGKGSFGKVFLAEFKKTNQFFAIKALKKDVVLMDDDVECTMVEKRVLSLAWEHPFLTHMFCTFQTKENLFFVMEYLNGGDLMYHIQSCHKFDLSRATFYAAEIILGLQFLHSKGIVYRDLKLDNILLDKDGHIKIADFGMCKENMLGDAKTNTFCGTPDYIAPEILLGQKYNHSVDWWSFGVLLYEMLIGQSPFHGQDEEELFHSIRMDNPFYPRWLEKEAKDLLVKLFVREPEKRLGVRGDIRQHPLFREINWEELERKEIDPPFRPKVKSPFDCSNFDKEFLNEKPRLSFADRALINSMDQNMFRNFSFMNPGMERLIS
Protein kinase C beta type (Homo sapiens), sequence (P05771 2-671 limits assumed): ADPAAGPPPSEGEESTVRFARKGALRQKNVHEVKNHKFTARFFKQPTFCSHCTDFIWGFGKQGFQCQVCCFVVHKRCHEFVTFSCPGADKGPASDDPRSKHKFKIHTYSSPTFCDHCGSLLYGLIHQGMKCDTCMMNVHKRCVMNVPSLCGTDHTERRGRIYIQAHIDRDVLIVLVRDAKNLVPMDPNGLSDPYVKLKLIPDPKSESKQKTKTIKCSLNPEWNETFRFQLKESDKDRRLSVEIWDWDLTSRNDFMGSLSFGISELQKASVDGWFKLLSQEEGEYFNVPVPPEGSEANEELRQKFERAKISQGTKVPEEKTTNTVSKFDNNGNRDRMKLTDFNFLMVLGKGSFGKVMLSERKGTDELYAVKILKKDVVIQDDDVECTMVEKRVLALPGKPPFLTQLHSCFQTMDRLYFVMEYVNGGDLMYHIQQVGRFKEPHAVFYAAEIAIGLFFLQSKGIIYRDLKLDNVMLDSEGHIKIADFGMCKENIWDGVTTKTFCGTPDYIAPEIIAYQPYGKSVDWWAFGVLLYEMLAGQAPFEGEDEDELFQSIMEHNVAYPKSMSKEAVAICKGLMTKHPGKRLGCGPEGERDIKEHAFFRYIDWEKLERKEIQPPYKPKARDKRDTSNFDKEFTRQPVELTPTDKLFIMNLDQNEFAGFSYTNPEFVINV

Row | SMILES | inhibition [1] | inhibition [2] | inhibition [3] | inhibition [4] | inhibition [5] | inhibition [6] | inhibition [7] | inhibition [8] | inhibition [9] | inhibition [10] | inhibition [11] | inhibition [12] | inhibition [13] | inhibition [14] | inhibition [15] | inhibition [16] | inhibition [17] | inhibition [18] | inhibition [19] | inhibition [20]
1 | C/C(Nc1ccc(S(N)(=O)=O)cc1)=C1/C(=O)Nc2ccccc21 | 2.57% | -0.37% | 0.02% | -0.23% | 3.24% | -0.77% | 1.28% | 0.51% | 15.9% | 0.69% | 11.3% | -0.08% | 9.13% | 0.96% | 3.66% | 0.21% | 8.25% | 1.97% | 4.84% | 2.38%
2 | CN(C)c1ccc2c(c1)/C(=C/Nc1ccc(S(N)(=O)=O)cc1)C(=O)N2 | 2.72% | 2.24% | 1.5% | 1.16% | 0.84% | 1.61% | 1.98% | 2.16% | 7.78% | 1.23% | 5.28% | 3.16% | 4.44% | 2.39% | 1.76% | 1.53% | 8.65% | 0.94% | 2.58% | 0.76%
3 | COc1ccc2cc(-c3c(-c4ccncc4)nc(-c4ccc([S+](C)[O-])cc4C)n3C)ccc2c1 (stereo not given) | -0.38% | 0.41% | -0.63% | -1.05% | -1.26% | 0.04% | 5.01% | -0.67% | -0.16% | -0.62% | 0.1% | -0.55% | -0.05% | 0.69% | 0.56% | 0.02% | 0.21% | 0.49% | 1.21% | -0.64%
